Measurements from PubChem BioAssay AID1345085 (National Center for Advancing Translational Sciences (NCATS), 2018).
Inconclusive results are not listed. The source made the active and inactive calls. Calls come from the whole dose curve; as a rule, active = well fitted cell-killing curve with a large enough effect; inconclusive = small, poorly fitted or top-dose-only effect, or effect the other way; inactive = no such curve, though single readings can be large or run the other way.

system: Hek293T; assay: Confirmatory qHTS for gynecologic anti-cancer compounds from libraries of approved drugs and bioactive compounds; settings: gynecologic cancer cell panel viability, ATPlite luminescence, 48 h; series mostly up to 57.6 µM; note: nearly all actives have a fitted effect of over 55% in size
Outline: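 Seeding 1,000 cells per well preceded overnight (16 h) attachment, after which 48 h drug treatment across 57.5 uM–0.977 nM (11 points) was applied. Remaining cellular ATP, detected by ATPlite luminescence, defined IC50.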
Potency is the fitted concentration of half-maximal effect.

| SMILES | Potency |
| --- | --- |
| C=C(C)[C@H]1Cc2c(ccc3c2O[C@@H]2COc4cc(OC)c(OC)cc4[C@@H]2C3=O)O1 | 432 nM (active) |
| C[C@H]1CCC/C=C/C2C[C@H](O)C[C@H]2[C@H](O)/C=C/C(=O)O1 (stereo partly drawn) | 1090 nM (active) |
| CCNC(=O)C[C@@H]1N=C(c2ccc(Cl)cc2)c2cc(OC)ccc2-n2c(C)nnc21 | inactive |
